For assay [1], the target named is Albumin (Bos taurus) (UniProt P02769). Put plainly: compounds binding labelled BSA control protein – biochemical, small-molecule microarray, Alexa647 label, 635/667 nm fluorescence, artefact control for SMM control protein annotation, profiling panel (AID 1118).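 Further: score merges 667 nm emission intensity and signal-to-noise per printed compound spot.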 The note with it: BSA-A647 binding, fluorescence 635 nm, higher = more signal.
Assay [2] is described as follows: probe aXIP binding to arrayed compounds – biochemical, NeuroSMM set, 635/667 nm fluorescence, primary screen (AID 1119).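 Further: probe is the protein aXip251-270 applied at 1 µg/mL to compound-printed slides; binding of probe to printed compounds measured as 667 nm fluorescence plus signal to noise.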 Particulars: small-molecule microarray, higher = more signal, called active from +8 up or from −8 down.
Assay [3] in a line: probe aNOTCH3 binding on compound microarray – biochemical, small-molecule microarray, 635/667 nm fluorescence, primary screen (AID 1120).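 Further: probe is a biotin-tagged antibody raised against NOTCH3 rather than NOTCH3 protein; score merges spot fluorescence near 667 nm with spot signal to noise.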 The note with it: higher = more signal.
Assay [4] can be described thus: probe aNOTCH2 binding on compound microarray – biochemical, small-molecule microarray, 635/667 nm fluorescence, primary screen (AID 1121).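 Further: score merges feature fluorescence read at 667 nm with its signal to noise.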 The note with it: higher = more signal.
For assay [5], the target named is Carbonic anhydrase 2 (Homo sapiens) (UniProt P00918). The assay is described as follows: compounds binding carbonic anhydrase 2 – biochemical, small-molecule microarray, Alexa647-labelled CAII, profiling panel (AID 1122). Particulars: CAII-A647 binding fluorescence, higher = more signal.
Assay [6] is described as follows: COS7 lysate on small-molecule microarray, probe aHis, 635 nm (AID 1123).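 Further: z-score combines 667nm fluorescence intensity with signal-to-noise per printed compound spot.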 Particulars: COS7 cell lysate, fluorescence, higher = more signal.
Assay [7] can be described thus: probe aLAP1 signal on lysate-treated microarray – cell lysate, small-molecule microarray, COS7 lysate, primary screen (AID 1124).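 Further: lysate comes from COS7 cells expressing LAP1 and is applied at 0.3 µg/mL; score merges spot fluorescence near 667 nm with signal-to-noise over triplicate slides.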 The note with it: probe aLAP1, fluorescence, higher = more signal.
Assay [8] concerns Sam68 (KHDRBS1). The assay is described as follows: compounds binding KHDRBS1 protein – biochemical, small-molecule microarray, 635 nm fluorescence, primary screen (AID 1125).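 Further: score merges 667 nm channel intensity with signal to noise over triplicate slides.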 The note with it: higher = more signal.
Assay [9] has as its system Chordin-like protein 2 (CHRDL2). The assay is described as follows: compounds binding chordin-like 2 – biochemical, small-molecule microarray, 635 nm fluorescence, primary screen (AID 1126).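 Further: printed compound slides probed with Chrdl2 protein at 4 µg/mL for 1 h at 4 C; score merges 667 nm emission intensity with signal to noise over three replicate slides.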 The note with it: fluorescence 635 nm, higher = more signal.
The target of assay [10] is Concanavalin-A (Canavalia ensiformis) (UniProt P02866). Put plainly: compounds binding concanavalin A lectin – biochemical, small-molecule microarray, Alexa647 label, 635 nm, artefact control for SMM control protein annotation, primary screen (AID 1127).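 Further: z combines 667 nm emission intensity with signal-to-noise across three replicate slides.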 Particulars: ConA-A647 binding fluorescence, higher = more signal.
Chain of Concanavalin-A (Canavalia ensiformis) (P02866 whole entry, looked up): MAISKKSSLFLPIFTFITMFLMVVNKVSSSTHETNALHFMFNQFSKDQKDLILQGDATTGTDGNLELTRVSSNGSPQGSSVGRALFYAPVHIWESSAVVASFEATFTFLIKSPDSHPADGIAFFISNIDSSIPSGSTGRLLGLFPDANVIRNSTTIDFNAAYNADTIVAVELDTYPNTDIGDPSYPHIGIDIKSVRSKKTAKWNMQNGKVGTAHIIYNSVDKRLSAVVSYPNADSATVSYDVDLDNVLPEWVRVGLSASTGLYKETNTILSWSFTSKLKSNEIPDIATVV

Composite z-score and composite Z-score data for 21 molecules are collected here from PubChem BioAssay.

The source made the active and inactive calls.

Chain of Albumin (Bos taurus) (P02769 whole entry, looked up): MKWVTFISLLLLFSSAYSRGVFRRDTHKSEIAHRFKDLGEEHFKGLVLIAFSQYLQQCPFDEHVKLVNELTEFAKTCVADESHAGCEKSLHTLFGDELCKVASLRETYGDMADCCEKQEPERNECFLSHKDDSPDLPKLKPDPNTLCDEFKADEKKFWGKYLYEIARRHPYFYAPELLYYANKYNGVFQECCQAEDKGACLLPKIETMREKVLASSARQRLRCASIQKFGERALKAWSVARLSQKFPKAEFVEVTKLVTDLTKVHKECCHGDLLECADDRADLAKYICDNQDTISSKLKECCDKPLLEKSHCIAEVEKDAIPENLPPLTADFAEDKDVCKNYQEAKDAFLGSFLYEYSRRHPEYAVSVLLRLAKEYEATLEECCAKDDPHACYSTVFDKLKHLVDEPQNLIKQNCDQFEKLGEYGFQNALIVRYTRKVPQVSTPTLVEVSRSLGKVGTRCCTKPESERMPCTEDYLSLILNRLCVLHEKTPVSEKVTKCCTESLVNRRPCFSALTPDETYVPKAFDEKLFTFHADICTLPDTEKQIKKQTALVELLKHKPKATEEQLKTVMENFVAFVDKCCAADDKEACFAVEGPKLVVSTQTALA

`NC(=O)NCC#Cc1ccc2c(c1)[C@]1(C(=O)N2)[C@H](C(=O)Nc2nc3ccccc3s2)[C@H]2C(=O)O[C@H](c3ccccc3)[C@H](c3ccccc3)N2[C@@H]1c1ccc(O)cc1`: the composite z-score in [1] was -0.0229; in assay [3], 0.114; in assay [4] it was 0.103; in [5], 0.0856; in assay [6], -0.482; in assay [7], 0.274. Also, the composite z-score in [8] turned out to be 0.846; in [9], 0.402; in [10] it was 1.07. Besides, the composite Z-score in [2] was 0.157 (inactive).
As for `O=C1c2ccccc2[C@](Cc2ccccc2I)(C(=O)NCc2ccccc2)[C@H](c2ccc(CO)cc2)N1C1CCCCC1`, the composite z-score is 0.861 in assay [1]; 0.16 in assay [3]; -0.0997 in [4]; 0.601 in assay [5]; 1.21 in assay [6]; 0.576 in [7]. The composite z-score in assay [8] came to 1.12; in assay [9] it was 0.271; in assay [10], 1.23. The composite Z-score in [2] was 0.534 (inactive).
As to `C[C@@H](OCc1ccccc1)C1NC(=O)[C@@]23C(=O)N[C@@H](Cc4ccccc4)C2[C@H](C)[C@@]2(C)O[C@H]2C3/C=C/C/C=C\CNC(=O)CNC1=O` (stereo not given in full), the composite z-score was 0.651 in assay [1]; -0.0647 in assay [3]; -0.133 in assay [4]; 0.721 in assay [5]; -0.282 in assay [6]; 0.234 in assay [7]. Further, the composite z-score in assay [8] is -1.28; in assay [9] it was 0.0667; in assay [10], -2.32. Further, the composite Z-score in [2] was 0.536 (inactive).
As for `C=C(/C=C/CNS(=O)(=O)c1ccc(C)cc1)[C@H](O)[C@H]1CCCN1S(=O)(=O)c1ccccc1[N+](=O)[O-]`, the composite z-score was 0.699 in assay [1]; -0.0932 in assay [3]; -0.138 in [4]; 0.305 in assay [5]; 0.0646 in assay [6]; 0.394 in assay [7]. Moreover, the composite z-score is 0.0808 in assay [8], 0.547 in assay [9] and 0.0635 in assay [10]. In addition, the composite Z-score in [2] was -0.327 (inactive).
Consider `CCOC(=O)C1=C[C@@H](c2ccccc2)N(S(=O)(=O)c2ccc(C)cc2)[C@H]1c1cccc(Cl)c1`, for which the composite z-score in assay [1] is 0.895; in [3], 0.224; in assay [4], 0.152; in assay [5] it was 0.703; in assay [6], -0.102; in assay [7] it was 0.882. Moreover, the values for the composite z-score in assay [8], in [9] and in [10] were 1.31, -0.599 and 1.11, respectively. The composite Z-score in [2] is -0.101 (inactive).
Turning to `NC(=O)N1C(=O)C2C(C1=O)C1C=C(c3ccc(CO)cc3)C2C(C2CC2)N1Cc1sc2ccccc2c1Cl` (stereo not given), the composite z-score in assay [1] was 0.849; in [3], 0.0225; in [4], -0.101; in assay [5] it was 0.468; in assay [6], 1.67; in assay [7], 0.733. Also, the composite z-score worked out at 1.31 in assay [8], 0.441 in assay [9] and 1.18 in [10]. Further, the composite Z-score in assay [2] is 0.742 (inactive).
`COC(=O)[C@H](Cc1ccccc1)N1CC(/C=C/C2CC2)=C[C@@H]1[C@@H](O)Cc1ccccc1`: the composite z-score was 0.506 in assay [1]; 0.126 in assay [3]; -0.166 in [4]; 0.171 in assay [5]; 0.992 in assay [6]; 1.66 in assay [7]. Moreover, the composite z-score in assay [8] worked out at 1.34; in [9], 0.779; in [10] it was 1. For the same molecule, the composite Z-score in assay [2] is -0.325 (inactive).
`O=C1C[C@]2(c3ccc([N+](=O)[O-])cc3)C(=O)N(Cc3ccccc3)c3cc(CO)ccc3[C@H]2N1CC12CC3CC(CC(C3)C1)C2`: the composite z-score in assay [1] is -0.729; in [3], -0.356; in [4], -0.207; in [5], -0.406; in assay [6] it was 0.284; in assay [7], 1.66. Besides, the composite z-score is -1.26 in [8], -1.27 in [9] and -1.73 in assay [10]. In assay [2], the composite Z-score is -0.767 (inactive).
Regarding `CC(C)(C)OC(=O)CC[C@@]1(C(=O)O)N=C(c2ccc(OCCCO)cc2)O[C@@H]1c1ccccc1`, the composite z-score was 0.273 in [1]; -0.1 in [3]; -0.0037 in [4]; 0.824 in assay [5]; 1.98 in [6]; -0.021 in assay [7]. Moreover, the composite z-score in [8] was 0.721; in [9] it was -0.811; in assay [10] it was 0.335. In addition, the composite Z-score in assay [2] is -0.204 (inactive).
Take `COC(=O)Cn1c(C(=O)N2CCCC2)cc2c1C[C@H]1CN(C(=O)c3ccccc3)[C@@](Cc3ccc(F)cc3)(C(=O)OC)[C@@H]21`: the composite z-score in assay [1] was 0.827; in assay [3], -0.0888; in [4] it was -0.036; in assay [5] it was 0.885; in [6] it was 0.965; in assay [7], 0.0395. For the same molecule, the values for the composite z-score in assay [8], in assay [9] and in assay [10] were -1.17, -0.451 and -0.432, respectively. Moreover, in assay [2], the composite Z-score is -0.14 (inactive).
Consider `CC(C)CNC(=O)[C@@]1(c2ccc([N+](=O)[O-])cc2)CC(=O)N(C2CCCCC2)[C@@H]1c1ccc(CO)cc1I`, for which the composite z-score is 0.441 in [1]; -0.0598 in [3]; -0.0761 in assay [4]; 0.469 in assay [5]; 1.86 in assay [6]; 0.15 in [7]. Further, the figures for the composite z-score in assay [8], in [9] and in assay [10] were 0.754, -0.662 and 0.282, respectively. The composite Z-score in assay [2] is 0.0911 (inactive).
As for `CC(=O)n1cc(C(O)C2C=CC3C(=O)N(c4ccccc4)C(=O)C3N2Nc2ccccc2)c2ccccc21` (stereo not given), the composite z-score in assay [1] came out at 0.408; in assay [3] it was 0.504; in assay [4], 0.207; in assay [5] it was 0.788; in assay [6], 1.08; in assay [7], 0.697. Also, the composite z-score in [8] came to 0.897; in [9], 0.8; in assay [10] it was 0.183. Also, the composite Z-score in assay [2] is 0.197 (inactive).
With `CCCC[C@@H]1C[C@H]1[C@@H](NC(=O)c1ccccc1)c1ccc(Cl)cc1`, the composite z-score in assay [1] is -0.413; in assay [3], -0.414; in assay [4], -0.179; in [5], -0.527; in [6], 0.847; in assay [7], -0.905. In addition, the composite z-score in assay [8] is -1.35; in assay [9], -2.74; in [10], -1.6. For the same molecule, in assay [2], the composite Z-score was 0.0169 (inactive).
For `C#CCNC(=O)[C@H](Cc1ccccc1)NC(=O)[C@@H](N=[N+]=[N-])C(C)C`, the composite z-score was 0.51 in [1]; -0.0431 in assay [3]; -0.134 in [4]; 0.179 in assay [5]; 0.88 in assay [6]; 0.0338 in [7]. Also, the figures for the composite z-score in [8], in assay [9] and in assay [10] were 1.01, 0.747 and 0.584, respectively. The composite Z-score in assay [2] was -0.197 (inactive).
With `NC(N)=NCc1cn(CCc2c[nH]c3ccccc23)nn1`, the composite z-score was 0.566 in [1]; -0.0647 in assay [3]; -0.12 in assay [4]; 0.633 in [5]; 0.421 in [6]; 0.262 in assay [7]. For the same molecule, the figures for the composite z-score in assay [8], in [9] and in [10] were 0.714, 0.866 and 0.948, respectively. Further, the composite Z-score in [2] was 0.354 (inactive).
Regarding `CC(C)CNC(=O)[C@@H]1c2ccccc2C(=O)N(Cc2cc(F)cc(C(F)(F)F)c2)[C@H]1c1ccc(CO)cc1`, the composite z-score in assay [1] was 0.382; in assay [3], 0.0628; in [4] it was -0.0486; in [5], 0.411; in assay [6], 1.07; in [7], 0.333. The composite z-score in assay [8] was 0.603; in assay [9], -0.182; in [10] it was 0.0535. The composite Z-score in [2] was -0.161 (inactive).
`CCOC(=CC(=O)OC)CC(O)c1cccc(Cl)c1` (stereo not given): the composite z-score is 0.451 in [1]; -0.17 in assay [3]; -0.176 in assay [4]; 0.606 in assay [5]; 1.47 in assay [6]; 0.49 in assay [7]. The figures for the composite z-score in assay [8], in [9] and in assay [10] were 0.505, -1.42 and 0.0032, respectively. Moreover, the composite Z-score in assay [2] was -0.114 (inactive).
On to `COCCCNC(=O)[C@@]1(Sc2ccc(C)cc2)CC(=O)N(Cc2cc(C(F)(F)F)cc(C(F)(F)F)c2)[C@@H]1c1ccc(CO)cc1`, for which the composite z-score in assay [1] was 0.734; in assay [3] it was 0.0562; in [4], -0.0136; in assay [5] it was 0.703; in [6], 2.41; in assay [7], 1.1. Besides, the composite z-score is 1.21 in assay [8], 0.749 in [9] and 0.715 in [10]. The composite Z-score in assay [2] was 1.14 (inactive).
Turning to `COc1ccc([Si](C)(C)[C@@H]2[C@@H](CCO)O[C@]3(C(=O)N(Cc4cccc(N5C(=O)c6cccc7cccc5c67)c4)c4ccccc43)[C@H]2C)cc1`, the composite z-score in assay [1] was 0.219; in assay [3], -0.0947; in [4], -0.101; in assay [5], 0.428; in [6] it was 1.17; in [7], -0.179. Moreover, the composite z-score in assay [8] was 0.262; in assay [9] it was -0.512; in [10] it was 0.48. Moreover, in assay [2], the composite Z-score is -0.139 (inactive).
Take `[N-]=[N+]=NCc1ccccc1[C@H]1OC(c2ccc(OCCCO)cc2)=N[C@@]1(CCS(=O)(=O)c1ccccc1)C(N)=O`: the composite z-score in assay [1] worked out at 0.736; in assay [3] it was 0.302; in assay [4], 0.123; in assay [5], 0.878; in assay [6], 3.31; in [7], 1.71. Also, the composite z-score in [8] was 1.3; in assay [9] it was -0.0208; in assay [10], 1.2. In addition, the composite Z-score in assay [2] was 0.0553 (inactive).
As to `COCCCNC(=O)[C@]1(Cc2ccccc2N=[N+]=[N-])N=C(c2ccc(OCCCO)cc2)O[C@@H]1c1ccccc1N=[N+]=[N-]`, the composite z-score is 0.99 in [1]; 0.0348 in assay [3]; -0.0372 in [4]; 0.666 in assay [5]; 2.33 in assay [6]; -0.0886 in assay [7]. Moreover, the composite z-score in assay [8] is 1.3; in [9] it was -0.502; in [10], 1.09. The composite Z-score in [2] was 0.0401 (inactive).
